Source: PubChem BioAssay (several laboratories)
Sampled rows, rich in hits. Any-hit rate of the full collection: about 27%.
CYP2C9 act: human CYP2C9 activators, primary screen, biochemical, luminescence. 1.4% of 96,000 active. recombinant CYP2C9, luciferin-H conversion; hits give high values; factor 1 = untreated enzyme, 0 = blocked. Cytochrome P450 2C9 (Homo sapiens), P11712. activation factor at 5 µM;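 active means activation factor of 2 or more for CYP2C9 at a 5 µM dose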;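 further: 0 = sulfaphenazole-blocked wells and 1 = vehicle-only wells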
Target sequence (P11712 whole entry, looked up): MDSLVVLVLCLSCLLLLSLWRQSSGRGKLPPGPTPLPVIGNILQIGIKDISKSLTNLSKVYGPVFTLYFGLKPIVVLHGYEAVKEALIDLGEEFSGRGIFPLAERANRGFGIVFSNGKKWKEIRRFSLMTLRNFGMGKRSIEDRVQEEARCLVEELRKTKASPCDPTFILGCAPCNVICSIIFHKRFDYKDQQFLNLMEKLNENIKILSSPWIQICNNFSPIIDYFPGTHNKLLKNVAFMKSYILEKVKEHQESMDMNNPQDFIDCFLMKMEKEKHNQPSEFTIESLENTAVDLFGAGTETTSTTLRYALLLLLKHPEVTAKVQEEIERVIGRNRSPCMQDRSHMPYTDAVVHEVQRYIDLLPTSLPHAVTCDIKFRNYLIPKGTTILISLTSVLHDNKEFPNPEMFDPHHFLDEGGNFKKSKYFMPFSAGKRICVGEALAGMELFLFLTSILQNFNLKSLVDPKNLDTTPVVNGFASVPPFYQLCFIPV
CYP2C9 inh: blockers of cytochrome P450 2C9 activity – biochemical, luminescence, ADME assay, primary screen | P11712 | CYP2C9 Supersomes, luciferin-H conversion | AID 777, 2007 | 20% of 96,000 active | inhibition, % at 5 µM;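 active means blocking of liver enzyme CYP2C9 beyond about 50% at 5 µM, limit read from the data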
CYP2C19 inhib: blockers of cytochrome P450 2C19 activity – biochemical, luminescence, ADME assay, primary screen; 21% of 96,000 active; AID 778, 2007; CYP2C19 Supersomes, luciferin-H EGE luminescence, 30 min; inhibition, % at 5 µM;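 active means CYP2C19 inhibition above a set limit at 5 µM in the primary screen, cut at about 50% in these data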;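 further: plate controls were negative control wells for no effect and 2.5 mM tranylcypromine positive control for full effect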
Cav3 T inh: Cav3.2 calcium influx blockers – cell-based, Fluo-4 calcium fluorescence, FDSS, MLSMR library, primary screen; Voltage-dependent T-type calcium channel subunit alpha-1H (Homo sapiens), O95180; Cav3.2-expressing cells; hits give low values; B-score at 10 µM; 4% of 100,000 active;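 active means single-dose well whose peak fluorescence ratio is a statistical outlier from its plate by either plate-standardised score or position-corrected B-score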
CYP2C19 act: human CYP2C19 activators, primary screen, biochemical, luminescence | recombinant CYP2C19, luciferin-H EGE luminescence; hits give high values; 0 = fully inhibited enzyme, 1 = untreated enzyme | activation factor at 5 µM | 96,000 tested, under 10 active | AID 1025, 2008;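 active means activation factor of at least 2 at 5 µM in the primary screen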;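 further: 0 = wells with 2.5 mM tranylcypromine and 1 = vehicle-only wells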
An asterisk follows results filed as active; · = not tested or not shown.

SMILES | CYP2C9 act | CYP2C9 inh | CYP2C19 inhib | Cav3 T inh | CYP2C19 act
O=C(Nc1cccc(C(=O)N2CCN(Cc3ccccc3)CC2)c1)c1ccccc1 | 1 | -2 | 83* | -0.0011 | 0.2
O=C(NC(C(=O)c1ccccc1)N1CCOCC1)c1cccs1 (configuration not stated) | 0 | 96* | 94* | · | 0.1
Cc1cc(C(=O)OCc2nnc(-c3ccccc3)o2)c(C)n1-c1ccccc1 | 0.4 | 64* | 46 | -3 | 0.5
Cc1ccc2[nH]c(=O)c(CN(CCO)C(=O)N(C)C)cc2c1 | · | · | · | -0.64 | ·
CCCCCCCOC(=O)c1ccc(OC(=O)c2cccnc2)cc1 | 0.8 | 17 | 13 | 0.36 | 0.9
NC(=O)C1(N2CCCCC2)CCN(CC(=O)Nc2ccccc2Sc2ccccc2)CC1 | 0.5 | 50 | 79* | 0.13 | 0.2
C[C@@H](c1ncncc1F)[C@](O)(Cn1cncn1)c1ccc(F)cc1F | · | · | · | 1.1 | ·
NS(=O)(=O)c1ccc(NC(=O)CN2CCN(Cc3ccccc3)CC2)cc1 | 0.7 | 26 | 7 | -0.79 | 0.9
COc1ccc(-c2cc(C(=O)O)c3ccccc3n2)c(OC)c1 | 0.4 | 62* | 5 | -0.18 | 1
NC(=O)N1OCC2COc3ccc4ccccc4c3C21 (configuration not stated) | 2.1* | -108 | 5 | 0.065 | 1
CC1=CC(C)(C)N2C(=O)C3(C(C#N)=C(N)Oc4cc(O)ccc43)c3c(C)c(C)cc1c32 (configuration not stated) | 0.1 | 94* | 89* | -4.1* | 0.1
CCOC(=O)C1(P(=O)(c2ccc(Cl)cc2)c2ccc(Cl)cc2)CCC1 | 0.7 | 29 | 80* | -6.3* | 0.2
CC1(C)CC[C@@]23CC[C@]4(C)[C@@](OC2=O)(C3C1)[C@H]1O[C@H]1C1[C@@]2(C)CC[C@H](O)C(C)(C)C2CC[C@]14C (some centres not stated) | · | · | · | 0.027 | ·
CCOC(=O)c1c(C)[nH]c(C(=O)CSc2ccc(Cl)cc2)c1C | 0.3 | 71* | 29 | -0.23 | 0.7
C=CCOc1nc2c(c(=O)n(Cc3ccc(Cl)c(Cl)c3)c(=O)n2C)n1C | · | · | · | 0.69 | ·
COc1ccc(S(=O)(=O)N/N=C(/C)c2ccc(Cl)cc2)cc1 | 0.2 | 79* | 84* | -2.2 | 0.2
O=S(=O)(c1ccc2nc(-c3ccco3)c(-c3ccco3)nc2c1)N1CCOCC1 | 0.1 | 91* | 3 | -3.2 | 1
CCn1ncc(/C=N\NC(=O)c2cc(-c3ccc(C)cc3C)nc3ccccc23)c1C | 0 | 97* | 90* | -1.8 | 0.1
N#Cc1nc(COc2ccccc2)oc1N1CCN(c2cccc(Cl)c2)CC1 | 0.2 | 80* | 38 | -2.4 | 0.6
CN1CCN(C(=O)C2=C[C@H](C(C)(C)C)C[C@H](OCCCCO)O2)CC1 | · | · | · | 0.67 | ·
CC(C)c1nc(SCC(=O)Nc2ccc(N3CCOCC3)cc2)c2ccccc2n1 | · | · | · | -3 | ·
COc1cc(CN(C)CCc2ccccc2)ccc1OCc1ccccc1 | 0.9 | 12 | 14 | -1.3 | 0.9
Cc1ccc(C(=O)NNC(=S)NC(=O)COc2ccccc2)cc1 | 0.2 | 78* | 32 | -5.2* | 0.7
Oc1ccccc1-c1nc(NCc2ccco2)c2ccccc2n1 | 1.1 | -11 | -16 | -0.06 | 1.2
O=C(N/N=C/c1cccc(Oc2ccccc2)c1)c1cccc(Br)c1 | 0.5 | 53* | 42 | -3.9 | 0.6
SMILES | CYP2C9 act | CYP2C9 inh | CYP2C19 inhib | Cav3 T inh | CYP2C19 act
CCCN1Cc2cccc(C(=O)N3CCN(c4ccccc4)CC3)c2C1=O | 0.7 | 29 | 50* | -1.8 | 0.5
Cc1ccc(Nc2nc(-c3sc(NC(=O)c4ccc([N+](=O)[O-])cc4)nc3C)cs2)cc1 | 0.7 | 26 | 36 | 0.2 | 0.6
CCOC(=O)CSc1nnc(Cc2ccccc2)n1-c1ccc(C)cc1 | · | · | · | -2.8 | ·
NC(=O)c1ncc(C(F)(F)F)cc1Oc1cccc(F)c1 | 1 | 3 | 16 | 0.054 | 0.8
c1cc(-c2cc3cc(N4CCOCC4)ccc3o2)cs1 | · | · | · | 0.11 | ·
O=C(CN1CCC(n2nnc3ccccc32)CC1)Nc1ccc2c(c1)CCC2 | 0.4 | 62* | 68* | -2.4 | 0.3
O=C(C1COc2ccccc2O1)N1CCN(c2ccc(F)cc2)CC1 (configuration not stated) | 0.3 | 75* | 86* | -1.1 | 0.1
Cc1ccc(-c2csc3ncnc(OCC(=O)NC(=O)NCc4ccco4)c23)cc1 | 0.5 | 49 | 50* | -2.1 | 0.5
Cc1nc2nc(SCC(=O)N3CCOCC3)nn2c(C)c1Cc1c(F)cccc1Cl | 0.5 | 53* | 18 | 3.2 | 0.8
COC(=O)c1ccccc1NC(=O)c1ccc2c(c1)OCCO2 | 1 | 1 | 24 | 0.37 | 0.8
COc1ccc2[nH]cc(CCN3C(=O)CCC3=O)c2c1 | 0.6 | 40 | 45 | -0.084 | 0.6
Clc1cccc(-c2nnc(SC/C=C/c3ccccc3)n2Cc2ccco2)c1 | 0.3 | 67* | 65* | 0.3 | 0.4
CCOC(=O)N1CCN(C(=O)CN(c2cccc(C)c2)S(=O)(=O)c2ccccc2)CC1 | 0.3 | 72* | 48 | -0.052 | 0.5
CCOC(=O)N1CCN(c2ncnc3c2[nH]c2ccc(OC)cc23)CC1 | 0.6 | 39 | 56* | 1.6 | 0.4
O=C(CNC(=O)c1ccco1)OCc1ccc(Cl)cc1 | 0.8 | 19 | 82* | 1.4 | 0.2
CC1(C(=O)O)CCC(C(=O)N2CCOCC2)C1(C)C (configuration not stated) | 1.1 | -8 | 4 | -0.03 | 1
CSc1nc2c(c(C(F)(F)F)n1)CC(C)CC2 (configuration not stated) | 1.1 | -6 | -1 | 0.88 | 1
O=C(NC1CCCc2ccccc21)C1CCN(S(=O)(=O)c2cnc[nH]2)CC1 (configuration not stated) | 0.3 | 70* | 44 | -0.033 | 0.6
CCN(CC)CCCN1C(=O)C(=O)/C(=C(/O)c2ccccc2)C1c1cc(OC)ccc1OC (configuration not stated) | 1 | 1 | 1 | 0.63 | 1
O=C(O)CC(c1cccc(Cl)c1)n1cccc1 (configuration not stated) | 0.6 | 39 | 1 | 0.021 | 1
COc1ccc(-c2oc3ncn4nc(COc5ccccc5)nc4c3c2-c2ccc(OC)cc2)cc1 | 0.7 | 28 | -5 | -2.4 | 1.1
